Inconclusive results are not listed. Calls of active or inactive are those of the source. Unless noted, the call rests on the fitted dose curve; in most records, active means well fitted curve in the direction sought with a large enough effect in the repeat runs; inconclusive means weak or mixed curves; inactive means no such curve, though single readings can be large; an effect the other way counts as inactive or inconclusive.
Tests used:
[1] = qHTS assay to identify small molecule antagonists of the glucocorticoid receptor (GR) signaling pathway - cell viability counter screen (AID 720693); further: nearly all actives have a fitted effect of over 55% in size
[2] = qHTS assay for identifying genotoxic compounds that show differential cytotoxicity against isogenic chicken DT40 cell lines with known DNA damage response pathways - wild type cell line (AID 743012); further: nearly all actives have a fitted effect of over 60% in size; further: potency means the concentration at half of the fitted maximal effect
Procedure, shortened: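 Luminescent ATP viability signal (CellTiter-Glo, 30 min RT) recorded after wild type DT40 cells were incubated with compounds for 40 h at 37 C/5% CO2.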

[3] = qHTS assay for identifying genotoxic compounds that show differential cytotoxicity against isogenic chicken DT40 cell lines with known DNA damage response pathways - Rad54/Ku70 mutant cell line (AID 743015); further: nearly all actives have a fitted effect of over 60% in size; further: potency means the concentration at half of the fitted maximal effect
[4] = qHTS assay to identify small molecule antagonists of the androgen receptor (AR) signaling pathway - cell viability counter screen (AID 743033; further: nearly all actives have a fitted effect of over 45% in size)
[5] = qHTS assay to identify small molecule antagonists of the androgen receptor (AR) signaling pathway using the MDA cell line - cell viability counter screen (AID 743041; further: nearly all actives have a fitted effect of over 45% in size)
Procedure, shortened: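 Cytotoxicity counter screen: MDA-kb2 AR-luc cells, compound + R1881, 16 h, 37C, 0% CO2; CellTiter-Fluor added at 15.5 h, fluorescence read after 30 min.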

[6] = qHTS assay to identify small molecule antagonists of the thyroid receptor (TR) signaling pathway (AID 743065); further: nearly all actives have a fitted effect of over 55% in size; further: potency means the concentration at half of the fitted maximal effect
Procedure, shortened: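 GH3.TRE-Luc rat pituitary cells (two TREs driving luciferase) were dosed with compound, then stimulated with 1 nM T3 (final) for 23.5 h at 37 C. ONE-Glo luminescence was the read-out, with CellTiter-Fluor fluorescence as the cytotoxicity counter-screen.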

[7] = tested on: thyroid hormone receptor (rat, GH3 cells); assay: qHTS assay to identify small molecule agonists of the thyroid receptor (TR) signaling pathway (AID 743066; calls by dose curve)
[8] = qHTS assay to identify small molecule antagonists of the estrogen receptor alpha (ER-alpha) signaling pathway - cell viability counter screen (AID 743074; calls by dose curve;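 further: HEK293 cells carrying ER-alpha-UAS-bla reporter stimulated with 17beta-estradiol; nearly all actives have a fitted effect of over 45% in size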)
Aromatase (Homo sapiens) = Aromatase (Homo sapiens) (UniProt P11511); assay: qHTS assay to identify aromatase inhibitors (AID 743083); further: series mostly up to about 70 µM; nearly all actives have a fitted effect of over 55% in size
Sequence of Aromatase (Homo sapiens) (P11511 whole entry, looked up): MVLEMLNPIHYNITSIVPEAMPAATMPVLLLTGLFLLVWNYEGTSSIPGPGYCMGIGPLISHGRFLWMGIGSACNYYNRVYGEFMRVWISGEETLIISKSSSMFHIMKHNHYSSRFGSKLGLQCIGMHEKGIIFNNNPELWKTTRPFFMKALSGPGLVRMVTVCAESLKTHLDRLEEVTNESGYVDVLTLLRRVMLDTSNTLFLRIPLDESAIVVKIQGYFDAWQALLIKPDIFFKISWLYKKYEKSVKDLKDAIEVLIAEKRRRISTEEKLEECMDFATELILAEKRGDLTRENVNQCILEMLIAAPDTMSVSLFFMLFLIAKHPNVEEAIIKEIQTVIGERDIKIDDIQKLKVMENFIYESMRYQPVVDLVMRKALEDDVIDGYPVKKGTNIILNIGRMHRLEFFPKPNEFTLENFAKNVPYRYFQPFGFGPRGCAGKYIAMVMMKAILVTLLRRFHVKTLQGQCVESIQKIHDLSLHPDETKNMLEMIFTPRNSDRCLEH

[9] = qHTS assay to identify small molecule antagonists of the thyroid receptor (TR) signaling pathway - cell viability counter screen (AID 743064); further: nearly all actives have a fitted effect of over 50% in size
Procedure, shortened: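 Viability of T3-stimulated (1 nM final) GH3.TRE-Luc cells is measured by CellTiter-Fluor fluorescence after 23.5 h compound exposure at 37 °C plus 30 min reagent incubation.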

[10] = target: Estrogen receptor (Homo sapiens) (UniProt P03372); assay: qHTS assay to identify small molecule antagonists of the estrogen receptor alpha (ER-alpha) signaling pathway (AID 743069; active means well fitted curve in the direction sought with a large enough effect in the signal ratio in the repeat runs, not every such curve was filed as active; the % refers to the signal ratio)
Sequence of Estrogen receptor (Homo sapiens) (P03372 whole entry, looked up): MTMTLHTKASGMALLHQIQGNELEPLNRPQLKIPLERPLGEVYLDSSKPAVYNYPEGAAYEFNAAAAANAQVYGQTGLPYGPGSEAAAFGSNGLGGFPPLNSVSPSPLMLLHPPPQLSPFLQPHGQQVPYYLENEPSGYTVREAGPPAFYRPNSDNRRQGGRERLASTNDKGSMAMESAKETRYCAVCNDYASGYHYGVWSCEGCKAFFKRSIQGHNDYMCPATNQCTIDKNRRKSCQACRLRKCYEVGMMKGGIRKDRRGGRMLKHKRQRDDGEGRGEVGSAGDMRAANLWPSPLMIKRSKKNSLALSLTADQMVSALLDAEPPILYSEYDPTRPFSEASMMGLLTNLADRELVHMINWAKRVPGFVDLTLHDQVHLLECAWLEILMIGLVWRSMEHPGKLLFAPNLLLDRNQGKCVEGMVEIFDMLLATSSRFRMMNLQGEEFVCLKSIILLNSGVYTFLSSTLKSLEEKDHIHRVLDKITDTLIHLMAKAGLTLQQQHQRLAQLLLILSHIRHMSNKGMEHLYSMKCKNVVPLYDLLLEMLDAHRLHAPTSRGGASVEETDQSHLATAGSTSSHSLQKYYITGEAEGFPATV
Procedure, shortened: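 Beta-lactamase FRET fluorescence is read after 2 hr at room temperature with LiveBLAzer B/G substrate. Before that, ER-alpha-bla HEK293 cells sit 4 hr after plating, then receive compound plus 17beta-estradiol and incubate 18 hr at 37C.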

[11] = target: Estrogen receptor (Homo sapiens) (UniProt P03372); assay: qHTS assay to identify small molecule agonists of the estrogen receptor alpha (ER-alpha) signaling pathway (AID 743075; calls by dose curve;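 further: HEK293 GripTite cells with ER-alpha and UAS-driven beta-lactamase reporter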)
[12] = target: Estrogen receptor (Homo sapiens) (UniProt P03372); assay: qHTS assay to identify small molecule agonists of the estrogen receptor alpha (ER-alpha) signaling pathway using the BG1 cell line (AID 743079); further: nearly all actives have a fitted effect of over 20% in size; further: potency means the concentration at half of the fitted maximal effect
[13] = qHTS assay to identify small molecule antagonists of the estrogen receptor alpha (ER-alpha) signaling pathway using the BG1 cell line (AID 743080; calls by dose curve; further: series mostly up to about 70 µM; nearly all actives have a fitted effect of over 25% in size)
Procedure, shortened: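 Antagonist mode: compounds in DMSO were pinned onto BG1-Luc-4E2 cells alongside 17beta-estradiol agonist, incubated 21.5 h, and ERE-driven luciferase measured with ONE-Glo. Cytotoxicity was multiplexed using CellTiter-Fluor fluorescence.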

[14] = qHTS assay to identify small molecule antagonists of the estrogen receptor alpha (ER-alpha) signaling pathway using the BG1 cell line - cell viability counter screen (AID 743081);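 further: compound given together with 17beta-estradiol as the ER stimulus; series mostly up to about 70 µM; nearly all actives have a fitted effect of over 45% in size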
[15] = qHTS assay for identifying genotoxic compounds that show differential cytotoxicity against isogenic chicken DT40 cell lines with known DNA damage response pathways - Rev3 mutant cell line (AID 743014); further: nearly all actives have a fitted effect of over 55% in size
[16] = target: Androgen receptor (Homo sapiens) (UniProt P10275); assay: qHTS assay to identify small molecule antagonists of the androgen receptor (AR) signaling pathway (AID 743035; active means well fitted inhibition curve with a large enough effect in the signal ratio in the repeat runs, not every such curve was filed as active; the % refers to the signal ratio)
Sequence of Androgen receptor (Homo sapiens) (P10275 whole entry, looked up): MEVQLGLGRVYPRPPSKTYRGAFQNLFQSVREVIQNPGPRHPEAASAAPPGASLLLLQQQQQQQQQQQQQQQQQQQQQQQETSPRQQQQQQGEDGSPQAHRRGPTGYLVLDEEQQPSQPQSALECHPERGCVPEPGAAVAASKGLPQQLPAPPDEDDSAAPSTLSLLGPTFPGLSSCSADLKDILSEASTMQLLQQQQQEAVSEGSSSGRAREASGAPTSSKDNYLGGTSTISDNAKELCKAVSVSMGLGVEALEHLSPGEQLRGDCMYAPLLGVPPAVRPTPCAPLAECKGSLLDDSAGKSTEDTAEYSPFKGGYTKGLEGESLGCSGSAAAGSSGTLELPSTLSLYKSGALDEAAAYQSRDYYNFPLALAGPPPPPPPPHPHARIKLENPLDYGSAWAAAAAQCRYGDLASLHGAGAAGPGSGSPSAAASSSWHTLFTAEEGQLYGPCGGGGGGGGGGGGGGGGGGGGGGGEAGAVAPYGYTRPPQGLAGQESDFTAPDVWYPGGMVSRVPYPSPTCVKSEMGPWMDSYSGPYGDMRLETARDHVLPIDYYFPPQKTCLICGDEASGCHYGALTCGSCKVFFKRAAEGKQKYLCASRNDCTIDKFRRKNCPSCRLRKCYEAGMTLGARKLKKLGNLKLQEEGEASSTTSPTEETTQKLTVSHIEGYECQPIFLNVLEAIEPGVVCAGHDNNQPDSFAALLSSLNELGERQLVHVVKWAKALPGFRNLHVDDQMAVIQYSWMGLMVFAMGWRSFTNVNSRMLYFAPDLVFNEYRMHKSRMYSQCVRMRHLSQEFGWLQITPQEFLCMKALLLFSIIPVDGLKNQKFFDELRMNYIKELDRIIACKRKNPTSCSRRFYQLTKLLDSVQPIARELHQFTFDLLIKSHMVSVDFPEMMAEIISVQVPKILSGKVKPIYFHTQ
Procedure, shortened: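 Quantitative HTS of the Tox21 10K library used HEK293 AR-UAS-bla cells stimulated with R1881 alongside compound for 16 h at 37C, followed by beta-lactamase FRET detection (LiveBLAzer B/G, 2 h, RT).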

[17] = target: Androgen receptor (Homo sapiens) (UniProt P10275); assay: qHTS assay to identify small molecule agonists of the androgen receptor (AR) signaling pathway using the MDA cell line (AID 743040; further: nearly all actives have a fitted effect of over 20% in size)
Procedure, shortened: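 Luciferase read-out, ONE-Glo, 30 min RT. Cells: MDA-kb2 AR-luc, MMTV promoter with AR and GR response elements. Compound exposure 16 h, 37C, 0% CO2, after 5 h pre-incubation. qHTS agonist mode.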

[18] = target: Androgen receptor (Homo sapiens) (UniProt P10275); assay: qHTS assay to identify small molecule antagonists of the androgen receptor (AR) signaling pathway using the MDA cell line (AID 743042; further: nearly all actives have a fitted effect of over 55% in size)
Procedure, shortened: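 MDA-kb2 breast carcinoma cells carrying MMTV-luciferase (AR/GR responsive) were co-treated with compounds and the agonist R1881 for 16 h at 37C. Inhibition read as ONE-Glo luminescence; CellTiter-Fluor fluorescence measured in parallel for cytotoxicity.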

Measured: Potency

CN1CCC[C@@H]1Cc1c[nH]c2ccc(CCS(=O)(=O)c3ccccc3)cc12
active: [2] 26.6 µM | [3] 29.8 µM | [6] 21.1 µM
inactive: [1] | [4] | [5] | [7] | [8] | Aromatase (Homo sapiens)

O=Cc1ccc(F)c(Br)c1
inactive: [1] | [2] | [4] | [5] | [9] | [6] | [7] | [10] | [8] | [11] | [12] | [13] | [14] | Aromatase (Homo sapiens)

CCN(CCCc1ccccc1)CCCc1ccccc1
active: [2] 2.02 µM | [3] 2.27 µM
inactive: [1] | [4] | [5] | [9] | [7] | [10] | [8] | [11] | [12] | [13] | [14] | Aromatase (Homo sapiens)

CC1(C)S[C@@H]2[C@H](NC(=O)C(C(=O)O)c3ccccc3)C(=O)N2[C@H]1C(=O)O (some centres not stated)
inactive: [1] | [2] | [3] | [4] | [5] | [9] | [6] | [7] | [8] | [14] | Aromatase (Homo sapiens)

CC(C)=CCC[C@](C)(O)[C@@H]1CC=C(C)CC1
inactive: [1] | [15] | [3] | [4] | [5] | [9] | [6] | [7] | [14] | Aromatase (Homo sapiens)

OCCN(CCO)CCN(CCO)CCO
inactive: [1] | [2] | [4] | [16] | [17] | [5] | [18] | [9] | [6] | [7] | [10] | [8] | [11] | [13] | [14] | Aromatase (Homo sapiens)

CCCNC(C)(C)COC(=O)c1ccccc1
inactive: [1] | [2] | [3] | [4] | [5] | [6] | [7] | [10] | [8] | [11] | [12] | [13] | [14] | Aromatase (Homo sapiens)

COC(=O)c1ccc2cc(C(=O)OC)ccc2c1
inactive: [1] | [15] | [3] | [4] | [5] | [9] | [6] | [7] | [10] | [8] | [11] | [12] | [13] | [14] | Aromatase (Homo sapiens)

CCCCC(=O)O[C@]1(C(=O)CO)[C@H](C)C[C@H]2[C@@H]3CCC4=CC(=O)C=C[C@]4(C)[C@@]3(F)[C@@H](O)C[C@@]21C
active: [2] 26.6 µM
inactive: [1] | [5] | [9] | [7] | [8] | [11] | [12] | [14] | Aromatase (Homo sapiens)

CCCCCCOc1ccc(N)cc1
inactive: [1] | [4] | [5] | [9] | [7] | [11] | [14]
active: [2] 61.1 µM | [12] 9.69 µM
